{
  "source": "PubChem BioAssay AID504910",
  "about": "(Southern Research Specialized Biocontainment Screening …, 2011)",
  "test": "HepG2 cell cytotoxicity, cytotoxicity control, set 4 (AID 504910)",
  "note": "Measured potencies and affinities stand elsewhere. The source made the active and inactive calls. No rule for the calls is given here.",
  "data": [
    {"smiles": "O=C(CSc1ncccn1)NC1CCCCC1", "values": [
      {"measurement": "outcome", "value": "inactive"}
    ]},
    {"smiles": "CNC(=O)CSc1nc2ccccc2c(=O)[nH]1", "values": [
      {"measurement": "outcome", "value": "inactive"}
    ]},
    {"smiles": "CCC(Sc1nc2c(c(=O)[nH]1)CCC2)C(=O)Nc1cccc(OC)c1", "note": "(centres undefined)", "values": [
      {"measurement": "outcome", "value": "inactive"}
    ]},
    {"smiles": "O=c1[nH]c(=S)[nH]c2ccccc12", "values": [
      {"measurement": "outcome", "value": "inactive"}
    ]},
    {"smiles": "Cc1[nH]c(=S)[nH]c(=O)c1C", "values": [
      {"measurement": "outcome", "value": "inactive"}
    ]},
    {"smiles": "NC[C@H]1O[C@H](O[C@H]2[C@H](O)[C@@H](O[C@H]3O[C@H](CO)[C@@H](O)[C@H](N)[C@H]3O)[C@H](N)C[C@@H]2N)[C@H](O)[C@@H](O)[C@@H]1O", "values": [
      {"measurement": "outcome", "value": "inactive"}
    ]},
    {"smiles": "O=C(CSc1nc2c(c(=O)[nH]1)CCC2)NC1CCCCC1", "values": [
      {"measurement": "outcome", "value": "inactive"}
    ]},
    {"smiles": "NNC(=O)c1ccncc1", "values": [
      {"measurement": "outcome", "value": "inactive"}
    ]},
    {"smiles": "COc1c(N2CCNC(C)C2)c(F)cc2c(=O)c(C(=O)O)cn(C3CC3)c12", "note": "(centres undefined)", "values": [
      {"measurement": "outcome", "value": "inactive"}
    ]},
    {"smiles": "O=C(CSc1nc2ccccc2c(=O)[nH]1)N1CCOCC1", "values": [
      {"measurement": "outcome", "value": "inactive"}
    ]},
    {"smiles": "Cc1nc(SCC(=O)NC2CCCC2)[nH]c(=O)c1C", "values": [
      {"measurement": "outcome", "value": "inactive"}
    ]},
    {"smiles": "Cc1nc(SCC(N)=O)[nH]c(=O)c1C", "values": [
      {"measurement": "outcome", "value": "inactive"}
    ]},
    {"smiles": "COC(=O)C(Nc1nc(SCC(=O)NC2CCCCC2)nc2ccccc12)c1ccccc1", "note": "(centres undefined)", "values": [
      {"measurement": "outcome", "value": "inactive"}
    ]},
    {"smiles": "COc1cccc(NC(=O)CSc2nc3ccccc3c(=O)[nH]2)c1", "values": [
      {"measurement": "outcome", "value": "inactive"}
    ]},
    {"smiles": "CCC(Sc1nc2ccccc2c(=O)[nH]1)C(=O)NC1CCCCC1", "note": "(centres undefined)", "values": [
      {"measurement": "outcome", "value": "inactive"}
    ]},
    {"smiles": "CCOC(=O)CSc1nc(C)c(C)c(=O)[nH]1", "values": [
      {"measurement": "outcome", "value": "inactive"}
    ]},
    {"smiles": "Cc1cc(=O)[nH]c(SCC(=O)NC2CCCCC2)n1", "values": [
      {"measurement": "outcome", "value": "inactive"}
    ]},
    {"smiles": "CCSc1nc2ccccc2c(=O)[nH]1", "values": [
      {"measurement": "outcome", "value": "inactive"}
    ]},
    {"smiles": "CC[N+](C)(CC)CCCCOc1ccc2c(c1)C(=O)c1cc(OCCCC[N+](C)(CC)CC)ccc1-2", "values": [
      {"measurement": "outcome", "value": "inactive"}
    ]}
  ]
}
